High-throughput results deposited in PubChem BioAssay by National Center for Advancing Translational Sciences (NCATS).
G9a block = G9a (human) methyltransferase inhibition | 8.8% of 350,000 active | G9a H3K9 monomethylation, AlphaScreen, 2 h | Potency, µM (series often up to 102 µM), usual class: inhibitors | AID 504332; also: nearly all actives have a fitted effect of over 75% in size
Target sequence (Q96KQ7 913-1193 limits assumed): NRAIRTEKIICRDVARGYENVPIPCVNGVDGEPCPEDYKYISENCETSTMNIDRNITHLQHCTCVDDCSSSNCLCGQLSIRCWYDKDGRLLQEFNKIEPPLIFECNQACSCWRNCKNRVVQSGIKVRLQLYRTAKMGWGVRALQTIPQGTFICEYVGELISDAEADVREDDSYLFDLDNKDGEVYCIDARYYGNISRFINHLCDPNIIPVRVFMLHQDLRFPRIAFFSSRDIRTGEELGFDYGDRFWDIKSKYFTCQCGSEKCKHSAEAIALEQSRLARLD
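Quantitative HTS format: methyltransferase activity on a biotin-tagged H3K9 peptide is measured by AlphaScreen, using a rabbit anti-monomethyl-H3K9 antibody with streptavidin donor and anti-IgG acceptor beads. Final levels are 20 nM enzyme, 500 nM peptide, 20 uM SAM; 2 h RT.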
VDR inhibitor = vitamin D3 receptor (human) inhibition. VDR-SRC2-3 peptide fluorescence polarization, 2 h. Potency, µM, hits mostly inhibitors. 0.93% of 400,000 active
Target sequence (P11473 whole entry, looked up): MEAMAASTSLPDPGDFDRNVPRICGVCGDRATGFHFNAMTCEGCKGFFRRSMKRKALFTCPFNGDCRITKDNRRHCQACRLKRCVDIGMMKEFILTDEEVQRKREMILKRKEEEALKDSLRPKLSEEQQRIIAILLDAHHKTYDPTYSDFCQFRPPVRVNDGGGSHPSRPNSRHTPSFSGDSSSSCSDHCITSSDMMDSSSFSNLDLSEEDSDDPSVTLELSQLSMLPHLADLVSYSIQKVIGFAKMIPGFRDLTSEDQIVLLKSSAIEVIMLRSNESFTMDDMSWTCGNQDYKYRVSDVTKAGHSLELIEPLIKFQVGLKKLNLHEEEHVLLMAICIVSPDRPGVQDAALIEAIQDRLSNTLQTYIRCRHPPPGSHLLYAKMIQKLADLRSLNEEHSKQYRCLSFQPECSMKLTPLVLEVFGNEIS
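Inhibition of the VDR/SRC2-3 peptide interaction is quantified by fluorescence polarization. Compounds (23 nl, pintool) incubate with the reagents for 2 hours at ambient room temperature.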
GRP78 ERSR act = inducers of ER stress response in human glioma cells. U87-MG GRP78 promoter luciferase reporter, 16 h. 0.02% of 420,000 active. Potency, µM, actives largely listed as activators; also: series mostly up to about 76 µM; nearly all actives have a fitted effect of over 35% in size
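ERSR induction read as luciferase luminescence (Bright-Glo, 10 min at room temperature) in stably transfected human U87-MG glioma cells exposed to compounds for 16 h, using GRP78 as sensor.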
Sfp PPTase inh = Sfp phosphopantetheinyl transferase inhibition; Biochemical Sfp PPTase activity, qHTS; Potency, µM, actives largely listed as inhibitors; 3.5% of 310,000 active;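 also: the enzyme is Sfp with the accession as filed and its product quenches rhodamine fluorescence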
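Step 1, compound plus 15 nM Sfp-PPTase, 15 min, room temperature. Step 2, add rhodamine-CoA (5 uM) and BHQ-2-YbbR (12.5 uM). Step 3, read 525/598 nm fluorescence at 0 and 30 min.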
ALOX12 inh = inhibitors of human 12S-lipoxygenase ALOX12; P18054; AID 1671190; Potency, µM (series often up to 108 µM), most hits filed as inhibitors; 1.1% of 580,000 active; purified 12hLO, xylenol orange hydroperoxide absorbance
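Purified human 12hLO (150 nM final) in 25 mM Hepes, 0.01% Triton X-100, pH 7.0 was preincubated 15 min at room temperature with compound. Then 40 uM arachidonic acid was added, 30 min. Hydroperoxide was read by Fe-XO absorbance ratio 573/405 nm.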
Hits are given with their value; - = inactive; ? = inconclusive; . = no result shown; [ ] = dose if it differs, or a comment. Shown is part of a subset that was picked to be rich in hits. Calls follow the shape of the dose curve; as a rule, active = well fitted curve in the direction sought with a large enough effect; inconclusive = small, poorly fitted or top-dose-only effect, or another doubt; inactive = no such curve, though single readings can be large; an effect the other way counts as inactive or inconclusive.

SMILES	G9a block	VDR inhibitor	GRP78 ERSR act	Sfp PPTase inh	ALOX12 inh
CCCNC(=O)COC(=O)/C=C/c1cccc(F)c1	-	-	-	-	-
CCOC(=O)C1(CCOc2ccccc2)CCN(Cc2cccc(OC)c2O)CC1	.	-	-	-	7.1µM
CCC(OC(=O)c1cccs1)C(=O)NCc1ccco1 (stereo not drawn)	-[12.7 µM]	-	-	-	-
COc1cccc(CNC(=O)C23CN(Cc4ccccc4)CC2C(c2ccc([N+](=O)[O-])cc2)=NO3)c1 (stereo not drawn)	70.8µM	-	-	-	-
O=C(CC(c1ccc(F)cc1)N1Cc2ccccc2C1=O)NCc1ccc(F)cc1 (stereo not drawn)	.	.	.	.	-
COc1ccc(NC(=O)CSc2nccn2Cc2ccc(F)cc2)c(OC)c1	.	-	-	-	-
COc1ccccc1Cc1nc(-c2nnn3c2COC(c2ccc(C)cc2)C3)no1 (stereo not drawn)	.	.	.	.	-
COCCOc1ccc(C(=O)NC(C)(C)C)cc1Br	.	.	.	.	-
S=C(Nc1ccc(Cl)cc1)NC1CC1	.	.	.	.	-
Cc1ccc(/C=N/NC(=O)Cn2nnc(N)n2)o1	45µM	-	-	-	-
CCc1ccc(NC(=O)CSc2nnc(Cc3cccn3C)n2-c2ccc(OC)cc2)cc1	?	-	-	-	-
CCN(CC)c1ccc(/C=N/NC(=O)c2ccccn2)cc1	-	-	-	-	-
Cc1cc(=O)n(CC(=O)Nc2ccc(C)c(C)c2)c(N2CCN(c3ccccc3)CC2)n1	.	.	.	.	-
OCCCNC(=S)Nc1ccc2nc(-c3ccccn3)c(-c3ccccn3)nc2c1	-	-	-	-	-
Cc1ccc(-c2cc(C(=O)N(C)CC(=O)Nc3ccccc3Br)c3ccccc3n2)o1	8.9µM	-	-	.	?
CCOC(=O)c1sc(NC(=O)Cc2ccc(F)cc2)nc1C	-	-	-	?	-
Cc1ccnc(SCc2nc3cc(NS(=O)(=O)c4ccc(Cl)cc4)ccc3n2C)n1	.	.	.	.	-
CC(Sc1nnc(-c2cc3ccccc3o2)n1-c1ccccc1)C(=O)O (stereo not drawn)	8.91µM	-	-	-	-
CCc1cc(C(=O)N2CCN(Cc3cc(OC)ccc3OC)CC2)sc1C	.	.	.	.	-
COc1ccccc1N1CCN(/N=C\c2cccnc2)CC1	40µM	-	-	?	?
CCn1c(=O)c2c(nc(-n3nc(C)cc3C)n2Cc2c(F)cccc2Cl)n(C)c1=O	.	.	.	.	-
Cc1sc2ncnc(N3CCC(C(=O)Nc4ccc(Cl)c(Cl)c4)CC3)c2c1C	-[12.7 µM]	-	-	.	-
CC1CCCCN1C(=O)COC(=O)c1cc([N+](=O)[O-])ccc1N (stereo not drawn)	40µM	-	-	.	?
O=C(CCc1ncc(-c2ccccc2Cl)o1)Nc1nccs1	.	.	.	.	-
CCOC(=O)c1cc(S(=O)(=O)NCc2ccc(F)cc2)[nH]n1	3.2µM	-	-	.	?
SMILES	G9a block	VDR inhibitor	GRP78 ERSR act	Sfp PPTase inh	ALOX12 inh
Cc1ccc(C(=O)OCC(=O)NCCc2ccc(S(N)(=O)=O)cc2)o1	.	-	-	.	-
O=C(NCCN1C(=O)C2C3C=CC(C3)C2C1=O)Nc1ccccc1 (stereo not drawn)	-	-	-	-	-
COc1ccc(CC(=O)Nc2c(C(=O)N3CCC(N4CCCCC4)CC3)oc3ccccc23)cc1	.	.	.	.	-
COc1cc(/C=N/NC(=O)NC2CCCCC2)ccc1O	-	-	-	-	-
Cc1nn(C(=O)C2CCCN2S(=O)(=O)c2ccc(F)cc2)c(C)c1Sc1ccccc1 (stereo not drawn)	.	.	.	.	-
CCCCC(=O)NNC(=S)NC(=O)c1ccc(C)cc1	11µM	-	-	?	?
CC(C)(C)OC(=O)C(C)(C(=O)OC(C)(C)C)c1nc(C(C)(C(=O)OC(C)(C)C)C(=O)OC(C)(C)C)nc(C(C)(C(=O)OC(C)(C)C)C(=O)OC(C)(C)C)n1	.	.	.	.	-
O=C(Nc1ccccc1)c1nn(C2CCS(=O)(=O)C2)c2c1CCCC2 (stereo not drawn)	.	.	.	.	-
CCN1CCN(c2oc(COc3ccc(-c4ccccc4)cc3)nc2C#N)CC1	40µM	-	-	?	-
CCN(CC)c1ccc(/C=N/NC(=O)c2c[nH]c3ccccc23)cc1	8.9µM	-	-	-	-
CN(C(=O)CSc1nc2ccc([N+](=O)[O-])cc2s1)C1CCS(=O)(=O)C1 (stereo not drawn)	-[12.7 µM]	-	-	-	-
COc1ccc(Nc2cc(C)nc(NCc3ccccc3)n2)cc1	50µM	-	-	32µM	?
N#Cc1c(SCC(=O)Nc2ccccc2C(F)(F)F)sc2c(O)cc(=O)[nH]c12	-	-	-	14µM	-
O=C(NCCCO)Nc1ccc2nc(-c3ccco3)c(-c3ccco3)nc2c1	1.8µM	.	.	14µM	.
COc1ccc(-c2cc(C(=O)OCC#N)c3ccccc3n2)cc1OC	.	.	.	.	-
CCN1CCN(CCOc2ccc3c(=O)c(-c4ccc(Cl)cc4)coc3c2)CC1	.	.	.	.	18µM
CC(=O)C1=C(C)NC(SCC(N)=O)=C(C#N)C1C (stereo not drawn)	?	?	-	39.8µM	-
Cc1ccc(CNC(=O)CSc2c3c(nc4cc(Cl)ccc24)CCCC3)o1	?	?	-	17.8µM	?
Cc1cc(C)c2c(C)c(C(=O)Nc3cccc4cccnc34)oc2c1	.	.	.	.	-
CSc1ccccc1NC(=O)C(C)N(C)CC(=O)Nc1ccc(F)cc1 (stereo not drawn)	.	.	.	.	-
Cc1ccc(C(C)C)c(OCC(=O)Nc2ccc(N3CCN(S(C)(=O)=O)CC3)cc2)c1	10µM	-	-	-	-
Nc1cc(Cc2ccccc2)ccc1O	.	-	-	.	5.62µM
CC[N+](C)(CC)CC(C[N+](C)(CC)CC)OCc1ccccc1	.	.	.	.	14.1µM
O=C(Nc1cccc2nsnc12)c1ccc(-c2ccc(Br)cc2)o1	40µM	?	-	40µM	35µM
O=c1cc(CN2CCN(S(=O)(=O)c3ccc4c(c3)OCCO4)CC2)c2ccc(O)cc2o1	50µM	-	-	-	?
SMILES	G9a block	VDR inhibitor	GRP78 ERSR act	Sfp PPTase inh	ALOX12 inh
CCN(CC)c1ccc(NS(=O)(=O)c2ccc(C(C)C)cc2)cc1C(=O)O	.	.	.	.	-
COCCn1ncc(N2CCCC(CC(=O)N3CCN(c4ccccn4)CC3)C2)cc1=O (stereo not drawn)	.	.	.	.	-
CCOC(=O)c1nc(C)sc1-c1ccnn1S(=O)(=O)c1ccc(Cl)cc1Cl	.	-	-	-	-
O=C(CSc1nnc(CN2CCOCC2)n1-c1ccccc1)N1CCc2ccccc21	-[12.7 µM]	-	-	-	-
COc1ccc(C2CC(=O)Nc3nc(N)sc32)cc1OCc1ccccc1Cl (stereo not drawn)	.	.	.	.	1.12µM
C=CCn1c(NC(=O)c2ccc(Br)o2)c(C(=O)OCC)sc1=S	3.2µM	89µM	-	?	?
Cc1cc(C)n(/N=C/c2ccccc2O)c(=O)c1	16µM	-	-	-	?
CN1C(=O)/C(=C/c2cc(N=Nc3ccccc3)ccc2O)SC1=S	8.9µM	-	-	-	?
COC(=O)c1c(NC(=S)Nc2cc(OC)c(Cl)cc2OC)sc2c1CCCCC2	-	-	-	?	40µM
CC(=O)c1sc2nc(CSc3nnnn3-c3ccccc3)[nH]c(=O)c2c1C	56.2µM	-	-	?	-
CCCNC(=O)COC(=O)/C=C/c1ccc(C)o1	50µM	-	-	-	-
Cc1cc(NC(=S)N(Cc2ccc(Br)cc2)Cc2ccc(C(=O)O)cc2)ccc1Cl	?	-	-	?	45µM
